Values joined by “and” are separate entries in the source; they are usually repeats but may differ in a detail not shown here. Equal values may be shown once. Among all 5,500 compounds or so, about 2,000 (36%) were called active. Inconclusive results (about 18%) are left out. Cut-off read from the data, not from the text of the source: active = normalized growth mostly below about 0.91 (no sharp cut-off); inconclusive = no clear call, values can overlap the other calls; inactive = mostly above about 0.92. The list shows a part of the results.
Experiment: chemical genetic growth profiling, strain panel (AID 1159580);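 note: tested at 20 µM; growth read once vehicle control cultures reached saturation at 30 °C; 1 = growth at the plate median or of vehicle wells; lower values mean less growth of the strain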
Details: S. cerevisiae deletion strains, growth OD

Measured: normalized growth

O=C(O)/C=C/C=C/c1ccccc1
0.967 (inactive) and 0.21 (active): locus YHR030C, strain SLT2, stronger effect = lower value
0.985 (inactive) and 0.23 (active): locus YJL095W, strain BCK1, stronger effect = lower value
active: locus YAL021C, strain ccr4, stronger effect = lower value 0.827 | locus YAL026C, strain drs2, stronger effect = lower value 0.783 | locus YAL030W, strain snc1, stronger effect = lower value 0.826 | locus YBL061C, strain skt5, stronger effect = lower value 0.826 | locus YBR009C, strain hhf1, stronger effect = lower value 0.83 | locus YBR023C, strain chs3, stronger effect = lower value 0.811 | locus YBR171W, strain sec66, stronger effect = lower value 0.83 | locus YBR231C, strain swc5, stronger effect = lower value 0.804 | locus YBR279W, strain paf1, stronger effect = lower value 0.833 | locus YCL011C, strain gbp2, stronger effect = lower value 0.814 | locus YCL016C, strain dcc1, stronger effect = lower value 0.836 | locus YCL069W, strain vba3, stronger effect = lower value 0.789 | locus YCR088W, strain abp1, stronger effect = lower value 0.764 | locus YDL005C, strain med2, stronger effect = lower value 0.875 | locus YDL040C, strain nat1, stronger effect = lower value 0.861 | locus YDL185W, strain tfp1, stronger effect = lower value 0.818 | locus YDR001C, strain nth1, stronger effect = lower value 0.793 | locus YDR069C, strain doa4, stronger effect = lower value 0.863 | locus YDR137W, strain rgp1, stronger effect = lower value 0.539 | locus YDR159W, strain sac3, stronger effect = lower value 0.596 | locus YDR297W, strain sur2, stronger effect = lower value 0.816 | locus YDR318W, strain mcm21, stronger effect = lower value 0.91 | locus YDR334W, strain swr1, stronger effect = lower value 0.746 | locus YDR335W, strain msn5, stronger effect = lower value 0.766 | locus YDR392W, strain spt3, stronger effect = lower value 0.624 | locus YDR502C, strain sam2, stronger effect = lower value 0.914 | locus YEL003W, strain gim4, stronger effect = lower value 0.836 | locus YEL037C, strain rad23, stronger effect = lower value 0.816 | locus YEL061C, strain CIN8 (second series), stronger effect = lower value 0.763 | locus YER015W, strain faa2, stronger effect = lower value 0.866 | locus YER016W, strain bim1, stronger effect = lower value 0.816 | locus YER110C, stronger effect = lower value 0.887 | locus YER111C, strain swi4, stronger effect = lower value 0.774 | locus YER155C, strain BEM2 (second series), stronger effect = lower value 0.636 | locus YER155C, strain BEM2, stronger effect = lower value 0.899 | locus YFR010W, strain ubp6, stronger effect = lower value 0.803 | locus YGL078C, strain dbp3, stronger effect = lower value 0.806 | locus YGL086W, strain mad1, stronger effect = lower value 0.927 | locus YGL167C, strain pmr1, stronger effect = lower value 0.837 | locus YGL173C, strain kem1, stronger effect = lower value 0.804 | locus YGL227W, strain vid30, stronger effect = lower value 0.761 | locus YGL240W, strain doc1, stronger effect = lower value 0.629 | locus YGL253W, strain hxk2, stronger effect = lower value 0.772 | locus YGR252W, strain gcn5, stronger effect = lower value 0.727 | locus YHR013C, strain ard1, stronger effect = lower value 0.767 | locus YHR027C, strain rpn1, stronger effect = lower value 0.87 | locus YHR079C, strain IRE1, stronger effect = lower value 0.238 | locus YHR094C, strain hxt1, stronger effect = lower value 0.917 | locus YHR142W, strain chs7, stronger effect = lower value 0.713 | locus YIL125W, strain kgd1, stronger effect = lower value 0.786 | locus YIR030C, strain dcg1, stronger effect = lower value 0.914 | locus YJL092W, strain hpr5, stronger effect = lower value 0.79 | locus YJL095W, strain BCK1 (second series), stronger effect = lower value 0.847 | locus YJL115W, strain asf1, stronger effect = lower value 0.762 | locus YJL129C, strain trk1, stronger effect = lower value 0.629 | locus YJL154C, strain vps35, stronger effect = lower value 0.808 | locus YJL164C, strain tpk1, stronger effect = lower value 0.8 | locus YJL166W, strain qcr8, stronger effect = lower value 0.813 | locus YJL168C, strain set2, stronger effect = lower value 0.929 | locus YJL187C, strain SWE1, stronger effect = lower value 0.825
inactive: locus YBR021W, strain FUR4, stronger effect = lower value 0.862 | locus YBR229C, strain ROT2, stronger effect = lower value 0.983 | locus YCL029C, strain bik1, stronger effect = lower value 0.952 | locus YDL035C, strain GPR1, stronger effect = lower value 0.964 | locus YDL074C, strain BRE1, stronger effect = lower value 0.924 | locus YDL101C, strain DUN1, stronger effect = lower value 0.979 | locus YDL134C, strain PPH21, stronger effect = lower value 0.97 | locus YDL192W, strain arf1, stronger effect = lower value 0.922 | locus YDR101C, strain arx1, stronger effect = lower value 0.938 | locus YDR150W, strain NUM1, stronger effect = lower value 0.966 | locus YDR162C, strain NBP2, stronger effect = lower value 0.943 | locus YDR195W, strain ref2 1.01 | locus YDR388W, stronger effect = lower value 0.931 | locus YEL061C, strain CIN8, stronger effect = lower value 0.977 | locus YER167W, strain BCK2, stronger effect = lower value 0.974 | locus YGL248W, strain PDE1, stronger effect = lower value 0.973 | locus YGR135W, strain pre9, stronger effect = lower value 0.916 | locus YGR229C, strain SMI1, stronger effect = lower value 0.993 | locus YHR079C, strain IRE1 (second series), stronger effect = lower value 0.927 | locus YHR129C, strain ARP1, stronger effect = lower value 0.96 | locus YHR200W, strain rpn10, stronger effect = lower value 0.949 | locus YIL066C, strain RNR3, stronger effect = lower value 0.996 | locus YIL073C, strain SPO22, stronger effect = lower value 1.05 | locus YJL134W, strain LCB3, stronger effect = lower value 0.975 | locus YJL187C, strain SWE1 (second series), stronger effect = lower value 0.975 | locus YJR043C, strain POL32, stronger effect = lower value 0.968

— PubChem BioAssay AID1159580 (chemical genetic matrix, 2015)
